High-throughput results (PubChem BioAssay)
PLC-gamma1 inh = inhibitors of human phospholipase C gamma1 | inhibition, % at 12.2 µM | AID 720700 | P19174 | purified PLC-gamma1, fluorogenic substrate, fluorescence | hit rate 0.84% among 370,000; in the data active = inhibition above about 9.5%
Target sequence (P19174 whole entry, looked up): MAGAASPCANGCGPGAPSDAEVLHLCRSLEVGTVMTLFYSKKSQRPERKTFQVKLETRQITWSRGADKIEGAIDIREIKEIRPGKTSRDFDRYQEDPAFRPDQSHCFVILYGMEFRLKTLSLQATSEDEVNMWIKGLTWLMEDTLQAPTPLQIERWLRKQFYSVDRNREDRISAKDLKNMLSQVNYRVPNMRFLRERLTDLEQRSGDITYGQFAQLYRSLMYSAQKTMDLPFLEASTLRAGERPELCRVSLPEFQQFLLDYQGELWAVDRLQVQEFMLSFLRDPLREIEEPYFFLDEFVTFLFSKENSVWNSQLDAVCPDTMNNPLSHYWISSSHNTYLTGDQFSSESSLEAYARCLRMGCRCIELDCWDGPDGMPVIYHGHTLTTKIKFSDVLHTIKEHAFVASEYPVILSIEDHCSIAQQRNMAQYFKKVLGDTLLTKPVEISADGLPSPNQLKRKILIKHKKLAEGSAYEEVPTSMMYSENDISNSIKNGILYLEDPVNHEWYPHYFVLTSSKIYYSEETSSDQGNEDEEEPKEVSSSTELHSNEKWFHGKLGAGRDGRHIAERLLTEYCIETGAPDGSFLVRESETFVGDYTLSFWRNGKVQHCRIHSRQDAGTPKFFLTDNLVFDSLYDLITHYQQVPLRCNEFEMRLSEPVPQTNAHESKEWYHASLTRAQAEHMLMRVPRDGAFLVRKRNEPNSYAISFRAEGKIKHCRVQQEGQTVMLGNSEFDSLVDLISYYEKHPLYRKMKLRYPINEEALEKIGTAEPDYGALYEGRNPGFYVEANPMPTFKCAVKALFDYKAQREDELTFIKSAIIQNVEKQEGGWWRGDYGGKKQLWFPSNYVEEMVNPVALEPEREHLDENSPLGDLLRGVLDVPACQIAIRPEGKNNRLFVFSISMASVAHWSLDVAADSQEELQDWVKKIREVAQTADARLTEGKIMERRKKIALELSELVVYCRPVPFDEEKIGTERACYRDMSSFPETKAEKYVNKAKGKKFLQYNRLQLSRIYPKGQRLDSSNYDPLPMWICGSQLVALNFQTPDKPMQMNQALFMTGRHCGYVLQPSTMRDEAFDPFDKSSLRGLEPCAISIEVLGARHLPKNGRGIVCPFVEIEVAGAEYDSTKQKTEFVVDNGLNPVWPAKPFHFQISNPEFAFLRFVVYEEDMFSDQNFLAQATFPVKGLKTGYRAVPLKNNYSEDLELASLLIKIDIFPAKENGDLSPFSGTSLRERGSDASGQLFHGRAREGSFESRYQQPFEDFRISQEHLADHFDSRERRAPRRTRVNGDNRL
KLK7 zymogen act = activators of human kallikrein-7 zymogen; P49862; purified proKLK7, EDANS-DABCYL substrate fluorescence; 100% is mature enzyme control, 0% vehicle; activation, % at 7 µM; hit rate 0.9% among 370,000; AID 652039;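 active = activation above the mean of all tested compounds plus 3 SD, computed per campaign excluding outliers beyond control limits, cut at about 13% in these data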
ADAM17 inh = inhibits human ADAM17. P78536. recombinant ADAM17, EDANS/DABCYL FRET peptide cleavage. inhibition, % at 6.95 µM. hit rate 0.83% among 370,000. AID 720648;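 active = inhibition above the mean of compounds lying between control limits plus 3 SD, set per campaign, cut at about 8.5% in these data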;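 note: 0% = DMSO-only wells as the low control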
PLCb3 inh = blocks human PLC-beta3 enzyme activity; Purified PLC-beta3, fluorogenic substrate, fluorescence; inhibition, % at 12.2 µM; AID 720704; hit rate 0.18% among 370,000; Q01970;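 note: 0% = median of compound wells on plate and 100% = full blocker control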
ADAM10 inh = inhibits human ADAM10; O14672; recombinant ADAM10, EDANS/DABCYL FRET peptide cleavage, 3 h; inhibition, % at 7 µM; hit rate 0.62% among 370,000;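 active = inhibition above a per-campaign cutoff equal to the mean of compounds falling between control-based bounds plus 3 SD, cut at about 20% in these data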;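 note: 0% = DMSO wells while the 100% control is not disclosed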
ADAM10 counter = ADAM10 inhibition, counter-screen for ADAM17 exosite hits; shares compounds with ADAM17 inh; recombinant ADAM10, EDANS/DABCYL FRET peptide cleavage, 3 h; inhibition, % at 6.95 µM; hit rate 47% among 2,900; AID 743256;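 active = mean inhibition over the triplicate runs exceeds the activity threshold set in the earlier primary screen, cut at about 20% in these data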;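 note: 0% = DMSO wells and 100% = marimastat wells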
ADAM17 confirm = human ADAM17 inhibition, confirmation; shares compounds with ADAM17 inh; recombinant ADAM17, EDANS/DABCYL QFRET peptide cleavage; inhibition, % at 6.95 µM; hit rate 65% among 2,900; AID 743257;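 active = mean inhibition across replicates above the hit cutoff set in the primary screen, cut at about 8.5% in these data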;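 note: 0% = DMSO wells and 100% = marimastat wells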
PLCg1 ctr = inhibits human PLC-gamma1 in PLC-beta3 counter-screen; hit rate 3.1% among 3,300; shares compounds with PLC-gamma1 inh; purified PLC-gamma1, fluorogenic substrate, fluorescence; inhibition, % at 12.3 µM; in the data active = inhibition above about 9.5%
PLCb3 confirm = confirmation of human PLC-beta3 inhibitors; hit rate 1% among 3,300; purified PLC-beta3, fluorogenic substrate fluorescence; shares compounds with PLC-gamma1 inh; inhibition, % at 12.3 µM
* = called active by the depositor; i = inactive; · = no result shown. Hits are enriched below; roughly 2.9% of the tested compounds scored in any of these assays. Cut-off read from the data, not from the text of the source, unless noted: active = inhibition above about 11%; inactive = the rest.

SMILES	PLC-gamma1 inh	KLK7 zymogen act	ADAM17 inh	PLCb3 inh	ADAM10 inh	ADAM10 counter	ADAM17 confirm	PLCg1 ctr	PLCb3 confirm
O=C(c1ccccc1Oc1ccccc1)N1CCN(c2ccccc2F)CC1	2	0	3	2	2	·	·	·	·
CS(=O)(=O)N1CCN(c2ccc(NC(=O)C(c3ccccc3)c3ccccc3)cc2)CC1	9.6*	0	13*	6	17	6	3	-7	-5
Cc1cnc(C(=O)OCC(=O)Nc2ccc(Br)cc2F)cn1	-4	0	-4	-5	-14	·	·	·	·
CCn1c(CNC(=O)COc2ccc(C(C)C)cc2)nnc1SCC(=O)Nc1cc(F)ccc1C	10*	0	12*	8	12	1	4	-1	-2
O=C(CC1SC(=Nc2ccccc2)N(CCc2c[nH]c3ccccc23)C1=O)Nc1ccccc1F (stereo not drawn)	9	0	9.9*	13*	14	24*	13*	4	7
O=C(C[n+]1cc(-c2ccccc2)n2c1CCC2)Nc1nc(-c2ccc(F)cc2)cs1	4	0	1	0	2	·	·	·	·
OCC1(Cc2cccc(Cl)c2)CCCN(Cc2sc(N3CCCC3)nc2Cl)C1 (stereo not drawn)	13*	1	10*	-2	13	17	9.7*	0	-28
C=CCn1c(SCC(=O)c2[nH]c(C)c(C(=O)OCC)c2C)nc2scc(-c3ccc(OC)c(OC)c3)c2c1=O	6	1	4	11*	4	·	·	-9	-2
O=C(CN1CCN(c2ccc(F)cc2)CC1)NC(=O)NCc1ccco1	3	0	-3	-6	-7	·	·	·	·
CCC[C@H]1[C@@H](OC(=O)NC2CCCCC2)CC[C@@]23CCCN2C(=O)CCC[C@@H]13	4	·	0	3	1	·	·	·	·
CCNC(=O)C/C(C)=N/NC(=O)C1CCCCC1	11*	0	8.9*	8	7	-3	0	0	-1
COc1ccc2c(c1)[C@H]1[C@H](CO2)[C@H](c2ccccc2)[C@]2(C)C(=O)Nc3cc(F)ccc3C(=O)N12	-7	0	10.0*	-8	13	-10	0	·	·
COc1nnc(-c2ccc(C(=O)N3C[C@@H]4C[C@H](C3)c3cccc(=O)n3C4)cc2)c2ccccc12	9	0	9.6*	3	4	1	7	·	·
OC(c1ccccc1)(c1ccccc1)C1CCN(CCCNc2ccccc2F)CC1	2	0	-1	3	0	·	·	·	·
CC(=O)Nc1ccc(OCC(C)CN2CCC(C(O)(c3ccccc3)c3ccccc3)CC2)cc1 (stereo not drawn)	2	0	0	2	0	·	·	·	·
O=C(CSCc1ccccc1)N=Nc1c(O)[nH]c2ccccc12	-3	0	1	-2	0	·	·	·	·
Cc1ccc(-n2nnnc2CNC(=O)C2CC(=O)N(c3ccccc3)C2)cc1C (stereo not drawn)	13*	0	9.4*	-3	2	1	4	2	2
COCCN(CCOC)C(=O)c1cc2c(=O)n3ccccc3nc2s1	-237	9	-232	-341	i	·	·	·	·
COc1ccc(C(=S)N2CCN(c3ccccc3C)CC2)cc1	13*	0	9.4*	4	8	9	7	-1	-1
COc1ccc([C@H]2CC(=O)C=C(/C=C/c3ccccc3)C2)cc1OC	11*	0	13*	16*	13	-2	6	-3	-3
CN(Cc1ccccc1)C(=O)c1ccc(NC(=O)Cc2ccc(NC(=O)C3CCN(C(=O)C4CCCC4)CC3)cc2)cc1	10.0*	1	9.1*	5	3	33*	9.2*	-4	3
Cc1ccc(NC2=C(Cl)C(=O)OC2OC(=O)c2ccc(C)cc2)cc1 (stereo not drawn)	-6	1	9.0*	-5	2	17	12*	·	·
O=[N+]([O-])c1cc([N+](=O)[O-])c(Oc2cccnc2Br)cc1NN1CCCCC1	11*	0	11*	10	3	26*	15*	5	5
O=S(=O)(c1ccc(Cl)s1)N1CCC(c2cn3ccccc3n2)CC1	-77	-2	-51	-99	-160	·	·	·	·
CN1C(C(=O)Nc2cccc(O)c2)=CC(c2cccs2)=NS1(=O)=O	10*	-1	9.7*	6	13	18	7	7	3
SMILES	PLC-gamma1 inh	KLK7 zymogen act	ADAM17 inh	PLCb3 inh	ADAM10 inh	ADAM10 counter	ADAM17 confirm	PLCg1 ctr	PLCb3 confirm
O=C(CCC1CCCN(C(=O)c2cncs2)C1)NCc1ccc(F)c(F)c1 (stereo not drawn)	10*	0	7	5	4	·	·	-7	-5
Cc1c([N+](=O)[O-])cnc(Sc2ccccc2)c1[N+](=O)[O-]	11*	0	10*	1	4	5	3	9.5*	0
CC(=O)NC(C)C(=O)N1CCCC1C(=O)N1CCCC1C(=O)NC(C)C(=O)NC1C(=O)NC(CC(C)C)C(=O)NC2CCCCNC(=O)CCC(C(=O)NC(Cc3ccc(O)cc3)C(=O)O)NC(=O)C3CCC(=O)OCC(NC(=O)C4CCCN4C(=O)C(Cc4c[nH]c5ccccc45)NC2=O)C(=O)NC(CC(=O)OC1C)C(=O)NC(Cc1c[nH]c2ccccc12)C(=O)N3 (stereo not drawn)	6	0	-5	2	-2	·	·	·	·
CCCCN(C)CCNC(=O)CN1C(=O)CSc2ccc(S(=O)(=O)N3CCCC3)cc21	0	0	-2	-2	1	·	·	·	·
COC(=NC(C)C)NC(C)C	-3	0	2	-4	-10	·	·	·	·
COc1c(OC(C)=O)ccc(/C=C/c2ccc3ccccc3n2)c1[N+](=O)[O-]	14*	0	17*	6	17	25*	14*	1	-21
O=C1NC[C@H](Cc2ccccc2)N(C[C@H]2CCCN2C[C@H](Cc2ccccc2)N2C[C@H](Cc3ccccc3)N(CC3CCCCC3)C(=O)C2=O)C1=O	14*	0	9.0*	0	15	20*	9.3*	-5	-3
Cc1cc(F)ccc1S(=O)(=O)N1CCCOC1CNC(=O)C(=O)NCCc1ccco1 (stereo not drawn)	-4	0	0	-2	0	·	·	·	·
N/C(=N\OC(=O)c1cccs1)C1(c2ccc(Cl)cc2Cl)CC1	0	0	-3	2	-1	·	·	·	·
Cc1ccc(NC(=O)c2nnn(CC(=O)Nc3ccccc3)c2N)cc1C	0	0	-4	-3	-4	·	·	·	·
COc1ccc(C(=O)N2CCCC(c3cc(C(=O)NCc4ccc(F)cc4)no3)C2)cc1 (stereo not drawn)	9.7*	0	8.8*	6	6	-6	-2	-7	-1
